Assay [1] in a line: qHTS assay for small molecules that induce genotoxicity in human embryonic kidney cells expressing luciferase-tagged ATAD5 (AID 651632). Also: nearly all actives have a fitted effect of over 15% in size. Also: potency is read from the fitted curve at half-maximal effect. The note with it: HEK293T ATAD5-luciferase induction, 16 h; series mostly up to 83.3 µM. Summed up: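 Luminescence read-out: after 16 hr compound exposure at 37C, ATAD5-luciferase HEK293T cells received Amplite, 30 min RT, then CCD imaging. A rise in signal marks genotoxic stress.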
A general note: qHTS replaces the single test concentration by a dilution series.

The nature of assay [2]: qHTS assay for small molecule agonists of the p53 signaling pathway - cell viability (AID 651633; calls by dose curve; also: nearly all actives have a fitted effect of over 30% in size; also: potency is read from the fitted curve at half-maximal effect). The note with it: p53RE-bla HCT-116 viability, ATP luminescence, 16 h; series mostly up to 83.3 µM. Summed up:
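p53RE-bla cells were treated with compound for 16 hours at 37 C. Cytotoxicity was then measured as CellTiter-Glo luminescence after 30 min at room temperature.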

Assay [3] can be described thus: qHTS assay for small molecule disruptors of the mitochondrial membrane potential - cell viability (AID 720634; calls by dose curve; also: nearly all actives have a fitted effect of over 20% in size; also: potency is read from the fitted curve at half-maximal effect). The note with it: HepG2 viability, ATP luminescence (CellTiter-Glo), 1 h; series mostly up to 83.2 µM. The essentials: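 Luminescence from CellTiter-Glo (ATP content) gave viability in HepG2 cells, read in the same wells as the MMP dye assay after 1 hr compound exposure at 37 C.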

A short description of assay [4]: qHTS assay for small molecule disruptors of the mitochondrial membrane potential (AID 720635). Also: potency is read from the fitted curve at half-maximal effect. The note with it: HepG2 mitochondrial membrane potential, Mito-MPS dye ratio; series mostly up to 83.2 µM. The essentials: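 HepG2 cells exposed to compound 1 hr at 37C, then Mito-MPS dye 30 min. Ratio read of aggregate (540/590 nm) versus monomer (490/535 nm) fluorescence.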

Assay [5] can be described thus: qHTS assay to test for compound auto fluorescence at 590 nm (red) in HepG2 cells (AID 720674). The following applies: HepG2 autofluorescence, red 540/590 nm, 1 h; series mostly up to 91.3 µM. Summed up:
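Fluorescence at 590 nm emission following 540 nm excitation was recorded from HepG2 wells one hour after compound transfer, with DMSO-only wells as vehicle and Rose Bengal sodium equivalency as the scale.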

Assay [6] can be described thus: qHTS assay to test for compound auto fluorescence at 535 nm (green) in HepG2 cells (AID 720675). The following applies: green autofluorescence 485/535 nm, 1 h; series mostly up to 91.3 µM.
Assay [7] can be described thus: qHTS assay to test for compound auto fluorescence at 460 nm (blue) in HEK293 cells (AID 720678). The note with it: blue autofluorescence 405/460 nm; series mostly up to 91.3 µM. The essentials: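 After cell attachment (4-5 hr, 37C), compounds were pinned onto HEK293 monolayers in 10% dialyzed FBS medium. The blue channel (405/460 nm) was read following overnight culture. Equivalency was calculated against triamterene.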

A short description of assay [8]: qHTS assay for small molecules that induce genotoxicity in human embryonic kidney cells expressing luciferase-tagged ATAD5 - cell viability (AID 651634; calls by dose curve; also: nearly all actives have a fitted effect of over 25% in size; also: potency is read from the fitted curve at half-maximal effect). The note with it: HEK293T ATAD5-luc cells viability, CellTiter-Fluor, 15.5 h; series mostly up to 83.3 µM. Summed up:
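HEK293T ATAD5-luc cells, 2,000/well; compound 15.5 hr, 37C/5% CO2; CellTiter-Fluor 30 min, 37C; fluorescence read.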

The nature of assay [9]: qHTS assay to test for compound auto fluorescence at 590 nm (red) in HEK293 cells (AID 720679). The note with it: red autofluorescence 540/590 nm; series mostly up to 91.3 µM. The essentials:
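Plates of HEK293 cells (10% dialyzed FBS) are treated with 23 nL compound or DMSO vehicle after a 4-5 hr attachment period, incubated overnight at 37C, and read for red fluorescence at 540/590nm.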

“And” between values parts separate entries of the source, which are not always exact repeats. Identical values can stand only once. Inconclusive results are not listed. Where a structure was tested more than once in an assay, its records may differ in their call. The source made the active and inactive calls. Unless noted, calls follow the shape of the dose curve; as a rule, active = well fitted curve in the direction sought with a large enough effect in the repeat runs; inconclusive = weak or mixed curves; inactive = no such curve, though single readings can be large; an effect the other way counts as inactive or inconclusive.
% is scaled to controls: 0 for no effect and ±100 for the full control effect.

As to `CC(C)(C)CC(C)(C)c1ccccc1O`, the Potency result in assay [1], in assay [5], in assay [6] and in [7] was “inactive” each time. For the same molecule, the Potency in assay [2] is 43.5 µM (active); in assay [3] it was 27.4 µM (active); in [4], 2.18 µM (active).

Turning to `CCN=C1C=CC(=C(c2ccc(N(CC)CC)cc2)c2ccc(N(CC)CC)cc2)c2ccccc21`, the Potency entry in [1], in assay [5], in assay [6], in assay [7] and in assay [9] was “inactive” throughout. In addition, the Potency was 30.5 µM (active) in assay [2], 34.2 µM (active) in assay [8] and 0.0076 µM (active) in [4].

Turning to `CCN(CC)CCCN(c1ccccc1)C1Cc2ccccc2C1`, the Potency result in assay [1], in assay [5], in assay [6], in [7] and in assay [9] was “inactive” throughout. The Potency in assay [2] was 13.3 µM (active); in assay [3] it was 29.8 µM (active).

In the case of `CCCCN(CCCC)CCC(O)c1cc2c(Cl)cc(Cl)cc2c2cc(C(F)(F)F)ccc12` (configuration not stated), the Potency result in assay [1], in assay [2], in [8] and in assay [3] was “inactive” throughout. The fluorescence, relative to Rose Bengal in assay [5] was 0.511% [at 18.6 µM] (inactive). Also, the fluorescence, % of fluorescein control in [6] is 0.0229% [at 18.6 µM] (inactive). In addition, the fluorescence, % of triamterene in assay [7] was -0.234% [at 18.6 µM] (inactive). In addition, the fluorescence, % of fluorescent control in assay [9] was 0.217% [at 18.6 µM] (inactive).

With `C[C@@H]1CC[C@H]2C(C)(C)[C@H]3C[C@@]12CC[C@@]3(C)O`, the Potency result in assay [1], in [2], in [8], in [5], in [6] and in [7] was “inactive” in each case. In addition, in assay [9], the Potency entry was “inactive”. For the same molecule, in assay [4], the Potency was 61 µM (active).

Consider `Cc1cccc(C)c1NC(=O)CN1CCN(CCCC(c2ccc(F)cc2)c2ccc(F)cc2)CC1`, for which the Potency result in assay [1], in assay [2], in [8] and in [3] was “inactive” in each case. In assay [5], the fluorescence, relative to Rose Bengal was -0.479% [at 18.6 µM] (inactive). Also, the fluorescence, % of fluorescein control in assay [6] was 0.0022% [at 18.6 µM] (inactive). Besides, in assay [7], the fluorescence, % of triamterene is 0.0374% [at 18.6 µM] (inactive). Also, in assay [9], the fluorescence, % of fluorescent control was 0.0665% [at 18.6 µM] (inactive).

Take `C=CC(=O)OCC(O)COc1ccccc1` (configuration not stated): the Potency result in assay [1], in assay [3], in assay [5], in [6], in [7] and in assay [9] was “inactive” throughout. The Potency in assay [2] was 54.5 µM (active).

With `Cc1nc(Nc2ncc(C(=O)Nc3c(C)cccc3Cl)s2)cc(N2CCN(CCO)CC2)n1`, the Potency entry in assay [1], in assay [2], in [3], in assay [6] and in assay [7] was “inactive” each time.

Turning to `CCN(CC)CCOc1ccc(C(O)(Cc2ccc(Cl)cc2)c2ccc(C)cc2)cc1` (configuration not stated), the Potency result in assay [1], in assay [3], in assay [5], in assay [6], in assay [7] and in assay [9] was “inactive” throughout. Also, in assay [2], the Potency is 29.8 µM (active).

For `CCCCCCCOC(=O)c1ccc(O)cc1`, the Potency entry in assay [1], in [8], in [6], in assay [7] and in assay [9] was “inactive” throughout. The Potency entry is “inactive and 61.1 µM (active)” in assay [2]; 27.3 µM (active) in [3]; 8.64 µM (active) and 8.63 µM (active) in assay [4].

For `CC(C)c1ccc(O)c(C(C)C)c1`, the Potency entry in assay [1], in assay [2], in assay [3], in assay [5], in [6] and in [7] was “inactive” each time. In addition, in assay [9], the Potency entry was “inactive”. Further, the Potency in assay [4] is 15.4 µM (active).

With `CC(CN(C)C)CN1c2ccccc2CCc2ccccc21` (configuration not stated), the Potency entry in assay [1], in assay [2] and in assay [3] was “inactive” throughout. Also, the fluorescence, relative to Rose Bengal in [5] was 0.485% [at 18.6 µM] (inactive). The fluorescence, % of fluorescein control in assay [6] was -0.198% [at 18.6 µM] (inactive). In addition, the fluorescence, % of triamterene in [7] was -0.0464% [at 18.6 µM] (inactive). Also, the fluorescence, % of fluorescent control in assay [9] was -0.076% [at 18.6 µM] (inactive).

For the molecule `CN(C)c1ccc(N=NS(=O)(=O)O)cc1`, the Potency result in assay [1], in assay [2], in assay [5], in assay [6], in [7] and in assay [9] was “inactive” in each case. The Potency in assay [4] is 2.17 µM (active).

With `CCc1ccc(O)c(C(C)(C)C)c1`, the Potency result in assay [1], in [8], in assay [3], in [5], in [6] and in [7] was “inactive” throughout. Moreover, in assay [9], the Potency entry was “inactive”. For the same molecule, the Potency in assay [4] was 8.63 µM (active).

Turning to `O=C(Oc1ccccc1)c1cccc(C(=O)Oc2ccccc2)c1`, the results for the Potency in [1] and in assay [4] were 3.86 µM (active) and 32.3 µM (active), respectively. Besides, the Potency entry in assay [8], in assay [6], in assay [7] and in assay [9] was “inactive” in each case.

For the molecule `COc1cc(C(C)C)c2c(c1)S(=O)(=O)N(COc1cc(=O)n3cccc(OCCN4CCCCC4)c3n1)C2=O`, the Potency entry in assay [1], in assay [8] and in [3] was “inactive” throughout. Also, the fluorescence, % of fluorescein control in [6] is -0.0646% [at 18.6 µM] (inactive). Further, in assay [7], the fluorescence, % of triamterene was 0.0293% [at 18.6 µM] (inactive). For the same molecule, the fluorescence, % of fluorescent control in assay [9] was 0.266% [at 18.6 µM] (inactive).

Turning to `NC(=O)c1nc(-c2cccc(-c3cc(F)ccc3OCC(F)(F)C(F)(F)F)c2)n[nH]1`, the Potency entry in assay [1], in assay [5], in assay [6] and in assay [7] was “inactive” each time. In [4], the Potency was 9.69 µM (active).

In the case of `CCCCCCC(C)OC(=O)COc1nc(F)c(Cl)c(N)c1Cl` (configuration not stated), the Potency result in assay [1], in [8], in assay [5], in assay [6], in [7] and in assay [9] was “inactive” throughout. The Potency in assay [4] is 61.1 µM (active).

For the molecule `Clc1ccc(C(Cn2ccnc2)OCc2c(Cl)cccc2Cl)c(Cl)c1` (configuration not stated), the Potency result in assay [1], in assay [3] and in assay [4] was “inactive” throughout. Also, in [5], the fluorescence, relative to Rose Bengal is 0.526% [at 18.6 µM] (inactive). Moreover, the fluorescence, % of fluorescein control in assay [6] was -0.003% [at 18.6 µM] (inactive). For the same molecule, in assay [7], the fluorescence, % of triamterene is -0.277% [at 18.6 µM] (inactive). Besides, in assay [9], the fluorescence, % of fluorescent control was -0.295% [at 18.6 µM] (inactive).

As for `NC1(c2ccc(-c3nc4ccn5c(=O)[nH]nc5c4cc3-c3ccccc3)cc2)CCC1`, the Potency result in assay [1], in assay [3], in assay [6] and in [7] was “inactive” each time. The Potency in assay [4] was 13.3 µM (active).

Consider `NC(=O)C(=O)N/N=C/c1ccc([N+](=O)[O-])o1`, for which the Potency entry in assay [1], in [8], in assay [5], in [6] and in assay [7] was “inactive” throughout.

With `COC(=O)[C@]1(C)CCC[C@@]2(C)[C@H]1CC=C1C=C(C(C)C)CC[C@@H]12`, the Potency result in assay [1], in assay [3], in [5], in assay [6], in assay [7] and in assay [9] was “inactive” throughout. For the same molecule, the Potency in assay [4] is 54.5 µM (active).

Regarding `Brc1ccccc1-c1ccccc1`, the Potency entry in [1], in [2], in [5], in assay [6] and in assay [7] was “inactive” each time. Moreover, in assay [4], the Potency is 51.6 µM (active).

For the origin of these results see PubChem BioAssay (Tox21).
